This is part of a sample that, as a whole, favours compounds with a hit. Of some 83,000 tested, about 20% had one in any assay.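 Treatment: one concentration, 48 hours, 96-well format. Scoring: percent growth, with anything below 10 considered active.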 Values without a mark were called inactive. The source made the active and inactive calls.
Each compound was assayed on MDA-MB-468 breast (assay: NCI-60 one-dose screen, 48 h (100 = growth as untreated, 0 = no growth, -100 = all killed)). Conditions: 10 µM unless noted.

Q: Which growth does the source give for `O=c1[nH]n(-c2ccccc2)c(=O)cc1Cl` here?
A: 101%

Q: Which growth does the source give for `O=c1cc(-c2ccccc2)nc2cc(-c3ccco3)[nH]n12` here?
A: -1.48% (active)

Q: How did the growth turn out when `O=c1oc2c(cc1-c1ccccc1)c(=O)[nH]c1ccccc12` was run?
A: 105%

Q: With `Cc1cc(N/N=C/c2nc(-c3ccccc3)oc2C)c2cc(Br)ccc2n1` as the compound, how does the growth read?
A: 35.7%

Reference: PubChem BioAssay (NCI)
